From PubChem BioAssay (NCATS) come the findings set out here.

The other results are listed elsewhere or left out. Inconclusive results are not listed. Active and inactive are the calls of the source. Calls follow the shape of the dose curve; as a rule, active = well fitted inhibition curve with a large enough effect; inconclusive = small, poorly fitted or top-dose-only effect; inactive = no such curve, though single readings can be large or run the other way.

A short description of the assay: qHTS screen for small molecules that inhibit ELG1-dependent DNA repair: Hit Confirmation in Cell-Based Luciferin Assay (AID 624247). The following applies: cell-free firefly luciferase luminescence counter-screen, ViewLux; series mostly up to 46.1 µM. From the text:
Cancer cells divide rapidly compared to normal cells in the body. During cell division, cancer cells need to duplicate their genome by DNA replication. The failure of genome duplication leads to cancer cells' death. Therefore, inhibitors of DNA replication could specifically kill cancer cells. Based on this concept, many chemotherapeutic agents were developed and have been used to treat cancer patients. However, there are a limited number of agents available in the clinical setting, and some of those that do exist have low efficacy and severe side effects. Therefore, if we can find the compounds that effectively block DNA replication either by directly damaging DNA or by inhibiting other cellular mechanisms, the options for cancer treatment will be broadened. With this in mind, we developed a quantitative high-throughput ELG1-luciferase reporter gene assay. Small molecules that specifically block ELG1 function in response to DNA damage can be identified by monitoring the suppression of luciferase activity. Since ELG1 defines a pathway for repairing DNA damage, agents blocking ELG1 function can be used to sensitize cancer cells to chemotherapeutic agents whose mechanism of action involves the induction of DNA damage. NIH Molecular Libraries Probe Production Network [MLPCN] NIH Chemical Genomics Center [NCGC] MLPCN Grant: R03 MH092164 Assay Provider: Kyungjae Myung, NHGRI, NIH
3 µL of substrate reagent will be pipetted into each well in 1536-well white, solid-bottom plates using a FRD dispenser, followed by addition of 23 nL of DMSO or compounds by pintool. After compound addition, 1 µL of luciferase will be added into the wells. The plates will be read in a ViewLux CCD-based plate reader.
(qHTS replaces the single test concentration by a dilution series.)
Regarding `O=C(C1CCCN(S(=O)(=O)c2ccccc2)C1)N1CCN(c2ccc(F)cc2)CC1` (stereo unspecified), the outcome was inactive.
In the case of `Cc1ccc(Nc2nc(N3CCOCC3)nc(N3CCOCC3)n2)cc1Cl` it was “inactive”.
Consider `COc1ccc(NC(C)=O)cc1NC(=O)CN1CCN(C2c3ccccc3-c3ccccc32)CC1`, for which the outcome was inactive.
For the compound `Cc1ccc(OCC(=O)Nc2ccc(-c3nc4ncccc4o3)cc2)cc1`, the result was inactive.
As for `Cc1ccccc1NC(=O)CSc1nc2ccc(Nc3nc(N4CCOCC4)nc(N4CCOCC4)n3)cc2s1`, the compound was called inactive.
In the case of `CCOC(=O)c1cccc(NC(=O)C2CCN(c3ncnc4c3nc3n4CCCCC3)CC2)c1`, the outcome was inactive.
As for `CS(=O)c1ccc(/C=C2\C=Cc3ccccc32)cc1` (stereo unspecified), the entry is “inactive”; as for `COc1ccc(NC(=O)c2sc3nc(C)nc(N4CCN(c5ccccn5)CC4)c3c2C)c(OC)c1`, “inactive”; as for `CC(=O)N1CCc2cc(Br)cc(S(=O)(=O)CCC(=O)Nc3c(C)n(C)n(-c4ccccc4)c3=O)c21`, “inactive”.
Turning to `COc1ccc(CSc2nc(N3CCOCC3)c3c(c2C#N)CC(C)(C)OC3)cc1`, the call was inactive.
In the case of `O=C(Nn1c(SCc2ccc([N+](=O)[O-])cc2)nc2ccccc2c1=O)c1ccc(F)cc1` it was “inactive”.
